Calpain2 inh: calpain II (pig) inhibition; purified calpain II, fluorogenic peptide substrate, 30 min; inhibition, % at 16 µM; 0.37% of 220,000 active; AID 1236;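 active = inhibition above about 50%, limit read from the data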
KCC2 mod: KCC2 (human) Cl- transport modulation. Q9H2X9. KCC2 cells, thallium flux FluoZin-2 fluorescence. B-score of Tl+ flux slope (higher = more flux/activation; lower = inhibition) at 10 µM. 2.2% of 190,000 active. AID 1456;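 active = thallium flux slope and its plate-corrected score both differing from the plate sample mean at a set confidence after two filtering rounds, in either direction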;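 also: slope of fluorescence scaled to starting intensity during 10 to 20 s after thallium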
L major viab: inhibitors of Leishmania major promastigote growth. inhibition, % at 10 µM. Leishmania major promastigotes, resazurin fluorescence viability. 9% of 200,000 active. AID 1063; in the data active = inhibition above about 50%;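 also: promastigotes grown with compound for 44 hours at 28 °C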
ROMK mod: human ROMK K+ channel modulation, primary screen. B-score at 10 µM. P48048. AID 1918. Tet-inducible ROMK, thallium flux fluorescence; actives lie on both sides. 2% of 130,000 active;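 active = signal ratio slope over the read window, or its plate-corrected B-score, at least 3 SD from the plate mean, either direction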;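 also: B-score of the F/F0 ratio slope over 7 to 12 s after thallium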
WT yeast gro inh: growth inhibition of WT yeast, mitochondrial fusion screen | inhibition, % at 10 µM | 2.1% of 190,000 active | mitochondrial fusion phenotypic screen, WT strain; in the data active = inhibition above about 58%; tested in S. cerevisiae
Starred values were filed as active, the others as inactive. Shown are actives, neighbours in structure and some others; about 12% of the full set was active somewhere.

Screening CCN1CCN(C2=C(Cl)C(=O)N(Cc3ccccc3)C2=O)CC1 returned Calpain2 inh -14.6, KCC2 mod -0.596, L major viab 92.0* and WT yeast gro inh -13.4.
`CCOC(=O)c1cnc2ccc(C(=O)OC)cc2c1NCc1ccco1` gave Calpain2 inh -12.4, KCC2 mod -0.982, L major viab 4.2, ROMK mod 0.247 and WT yeast gro inh 4.4.
C=C1/C(=C\C=C2/CCC[C@]3(C)[C@@H]([C@H](C)CCCC(C)(C)O)CC[C@@H]23)C[C@@H](O)C[C@@H]1O was read as Calpain2 inh 13.9, KCC2 mod 0.528 and WT yeast gro inh 94.5*.
NC(=O)c1ccc(N2CCCCC2)c(N2C(=O)C3CC=CCC3C2=O)c1 (stereo not given) was read as Calpain2 inh -15.9, KCC2 mod 0.00472, L major viab -3.1 and WT yeast gro inh 84.5*.
For CC(=O)N1CCN(c2nc(-c3cccs3)nc3ccccc23)CC1 the results were Calpain2 inh 35.3, KCC2 mod -2.62, L major viab 76.9*, ROMK mod -1.21 and WT yeast gro inh 8.4.
Screening OC(COC(c1ccc(Cl)cc1)c1ccc(Cl)cc1)CN1CCN(c2ccccn2)CC1 (stereo not given) returned Calpain2 inh 20.2, KCC2 mod 0.815, L major viab 70.9*, ROMK mod -0.597 and WT yeast gro inh 78.8.
Screening N#Cc1c(-c2ccc(Br)cc2)cc(-c2cccnc2)nc1N returned Calpain2 inh -59.0, KCC2 mod -0.445, L major viab 3.5, ROMK mod -0.763 and WT yeast gro inh -10.0.
For CN(C)CCOC(c1ccccc1)c1ccccc1 the results were Calpain2 inh -0.8, L major viab 7.2 and WT yeast gro inh -1.3.
Screening Cc1[nH]nc2c1C(c1ccco1)C(C#N)=C(N)O2 (stereo not given) returned Calpain2 inh 1.1, KCC2 mod -0.872, L major viab 24.7, ROMK mod -1.61 and WT yeast gro inh -0.5.
Screening CC(=O)c1ccc(N2CCN(C(=S)Nc3ccccc3C(F)(F)F)CC2)cc1 returned Calpain2 inh 12.3, KCC2 mod 0.0335, L major viab 49.4, ROMK mod -0.377 and WT yeast gro inh -3.0.
Screening CN(Cc1ccc(F)cc1)C(=O)COc1ccccc1-c1ccccc1 returned Calpain2 inh 26.5, KCC2 mod -1.19, L major viab 3.4 and WT yeast gro inh 64.1*.
O=C(O)C1=C[C@H](c2cccs2)C[C@H](OCc2ccc(CO)cc2)O1 was read as Calpain2 inh 14.1 and KCC2 mod 0.1.
COc1ccc(C(O)c2coc3ccc(O)c(CN(C)C)c23)cc1 (stereo not given) was read as Calpain2 inh -22.0, KCC2 mod 1.6, L major viab 99.7* and WT yeast gro inh 14.2.
Screening Cc1cccc(OCC(=O)NC(=S)Nc2ccc(S(=O)(=O)NC3CCCCC3)cc2)c1 returned Calpain2 inh -3.3, KCC2 mod -1.84, L major viab -2.2, ROMK mod 0.274 and WT yeast gro inh 8.2.
CCn1c(=O)c(C(=O)CN2CCN(Cc3ccc4c(c3)OCO4)CC2)c(N)n(Cc2ccccc2)c1=O was read as Calpain2 inh -15.3, KCC2 mod -0.00238, L major viab 28.8, ROMK mod -1.48 and WT yeast gro inh -14.7.
`CCOc1ccc(CN2CCN(Cc3cc4ccccc4[nH]3)CC2CCO)cc1` (stereo not given) gave Calpain2 inh -43.7, KCC2 mod 0.0746, L major viab 78.7*, ROMK mod -0.603 and WT yeast gro inh 18.5.
CCc1nnc(NC(=O)C2CCCN2C(=O)Nc2ccccc2)s1 (stereo not given) was read as Calpain2 inh 18.9, KCC2 mod -1.68, L major viab -8.9, ROMK mod 0.924 and WT yeast gro inh -3.9.
CC(=O)Nc1ccc(S(=O)(=O)NCC(=O)OCC(=O)N2CCc3ccccc32)cc1 was read as Calpain2 inh -11.5, KCC2 mod -0.83, L major viab -0.8, ROMK mod 0.603 and WT yeast gro inh 61.8*.
Screening CCOC(=O)c1c(NC(C)=O)sc2c(OCC(O)CN(CC)CC)c(Br)ccc12 (stereo not given) returned Calpain2 inh -134.8, KCC2 mod 0.429, L major viab 100.4*, ROMK mod -1.2 and WT yeast gro inh 9.7.
`CCn1cc(Cl)c(C(=O)N2N=C(c3ccc4ccccc4c3)CC2c2ccccc2O)n1` (stereo not given) gave Calpain2 inh -15.3, KCC2 mod 0.357, L major viab 72.8*, ROMK mod -0.374 and WT yeast gro inh -18.9.
Screening O=C1Nc2ccc3sc4ccccc4c3c2C1=O returned Calpain2 inh 18.2 and KCC2 mod -0.482.
For O=c1c2ccccc2nc(COc2ccccc2)n1/N=C/c1cn[nH]c1-c1ccccc1 the results were Calpain2 inh 8.0, KCC2 mod 0.266, L major viab 51.1*, ROMK mod -0.0347 and WT yeast gro inh -1.4.
COc1ccc(-c2nnc(SCc3cc(C)cc(C)c3)o2)cc1 was read as Calpain2 inh 18.0, KCC2 mod -0.844, L major viab 2.2 and WT yeast gro inh 64.0*.
`CN1CCCNc2nc3ccccc3nc21` gave Calpain2 inh -62.8 and KCC2 mod -0.202.
Screening O=C(CC1CCS(=O)(=O)C1)Nc1ccc[nH]c1=O (stereo not given) returned Calpain2 inh -17.6, KCC2 mod 0.166, L major viab -2.4 and WT yeast gro inh -6.9.
`CC(NC(=S)NCCc1ccccc1)C(c1cccs1)N1CCN(Cc2ccccc2)CC1` (stereo not given) gave Calpain2 inh 5.0, KCC2 mod -1.65, L major viab 97.5*, ROMK mod -1.1 and WT yeast gro inh 21.0.
For Cc1ccc2nc(N(CCCN(C)C)C(=O)c3cc4ccccc4oc3=O)sc2c1 the results were Calpain2 inh 6.8, KCC2 mod 0.198, L major viab 67.2* and WT yeast gro inh 7.2.
For CC(=O)N(Cc1cc2c(C)cc(C)cc2[nH]c1=O)C1CCCCC1 the results were Calpain2 inh -15.1, KCC2 mod 0.633, L major viab 7.8, ROMK mod -0.385 and WT yeast gro inh 98.5*.
`CCOc1ccc(NC(=O)c2cc(F)c(F)cc2Cl)cc1OCC` gave Calpain2 inh 3.6, KCC2 mod -0.0763, L major viab -0.6, ROMK mod 0.474 and WT yeast gro inh 1.0.
For CN(Cc1cccs1)CC(O)COCc1ccco1 (stereo not given) the results were Calpain2 inh 0.6, KCC2 mod 0.0787, L major viab -0.9 and WT yeast gro inh -10.0.
Screening CC(=O)c1ccccc1OCCCN1CCCCC1 returned Calpain2 inh -50.9, L major viab 89.5* and WT yeast gro inh 6.9.
Screening NC(=O)c1ccsc1NC(=O)c1ccc(S(=O)(=O)N2CCCC2)cc1 returned Calpain2 inh 30.1, KCC2 mod -1.44, L major viab 56.0*, ROMK mod -0.0167 and WT yeast gro inh -8.3.
`COc1ccc(/C=C\C(=O)CC(O)(c2ccccc2)C(F)(F)F)cc1` (stereo not given) gave Calpain2 inh -2.2, KCC2 mod -2.65, L major viab 100.0*, ROMK mod -0.00104 and WT yeast gro inh 24.8.
Screening N#Cc1c(NC(=O)C2CC2)sc2c1CCCCC2 returned Calpain2 inh -11.7, KCC2 mod -0.0504, L major viab 4.3, ROMK mod 1.01 and WT yeast gro inh -3.9.

Bioassay records as filed in PubChem BioAssay.
